# Assay results as given in PubChem BioAssay (Tox21).
# Values joined by “and” are separate entries in the source; they are usually repeats but may differ in a detail not shown here. Equal values may be shown once. Records with an inconclusive call do not appear. Where a call stands in place of a potency, no number is given. Unmarked numbers belong to inactive results. Active and inactive are the calls of the source. Unless noted, calls come from the whole dose curve; as a rule, active = well fitted curve in the direction sought with a large enough effect in the repeat runs; inconclusive = weak or mixed curves; inactive = no such curve, though single readings can be large; an effect the other way counts as inactive or inconclusive.
# Experiments:
# [1] = target: Aryl hydrocarbon receptor (Homo sapiens) (UniProt P35869); assay: qHTS assay to identify small molecule that activate the aryl hydrocarbon receptor (AhR) signaling pathway (AID 743085);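 note: HG2L7.5c1 human HepG2 liver cells with stably integrated DRE-driven firefly reporter; series mostly up to about 70 µM; nearly all actives have a fitted effect of over 15% in size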
# Chain of Aryl hydrocarbon receptor (Homo sapiens) (P35869 whole entry, looked up): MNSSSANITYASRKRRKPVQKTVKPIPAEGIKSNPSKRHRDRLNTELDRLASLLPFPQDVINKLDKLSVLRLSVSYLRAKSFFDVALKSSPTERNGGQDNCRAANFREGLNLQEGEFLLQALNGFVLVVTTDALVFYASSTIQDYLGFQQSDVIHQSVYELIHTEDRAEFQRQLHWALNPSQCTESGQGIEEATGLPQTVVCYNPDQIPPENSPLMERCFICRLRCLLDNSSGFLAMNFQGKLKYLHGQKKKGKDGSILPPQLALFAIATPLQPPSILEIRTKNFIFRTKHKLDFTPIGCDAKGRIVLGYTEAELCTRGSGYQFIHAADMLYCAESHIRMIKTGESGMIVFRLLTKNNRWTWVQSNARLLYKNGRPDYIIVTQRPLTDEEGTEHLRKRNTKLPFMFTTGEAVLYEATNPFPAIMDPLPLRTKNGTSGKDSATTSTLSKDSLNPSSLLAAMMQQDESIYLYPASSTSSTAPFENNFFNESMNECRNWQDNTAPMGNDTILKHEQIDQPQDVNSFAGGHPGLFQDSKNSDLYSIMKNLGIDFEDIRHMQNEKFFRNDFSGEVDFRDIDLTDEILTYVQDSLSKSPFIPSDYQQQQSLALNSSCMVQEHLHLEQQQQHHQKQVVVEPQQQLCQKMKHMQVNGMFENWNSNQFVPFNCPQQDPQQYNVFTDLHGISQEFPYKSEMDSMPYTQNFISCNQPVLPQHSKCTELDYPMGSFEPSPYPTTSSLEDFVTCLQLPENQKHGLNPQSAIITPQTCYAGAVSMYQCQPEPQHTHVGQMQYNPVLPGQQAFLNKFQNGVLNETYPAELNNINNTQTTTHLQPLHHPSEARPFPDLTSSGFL
# Outline: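 Steps: seed HepG2-AhR-luc cells; allow 5 h at 37C; pin-transfer test compound or vehicle; incubate 24 h at 37C; add viability dye (30 min, 37C) and read fluorescence; add luciferase substrate (30 min, RT) and read luminescence.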
# [2] = qHTS assay to identify small molecule that activate the aryl hydrocarbon receptor (AhR) signaling pathway - cell viability counter screen (AID 743086);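 note: HepG2 liver cells carrying the AhR DRE luciferase reporter; series mostly up to about 70 µM; nearly all actives have a fitted effect of over 45% in size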
# Outline: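 HepG2-AhR-luc (HG2L7.5c1) cells, 4000/well, were preincubated 5 h at 37C, exposed to compound in qHTS format for 24 hr at 37C, then given CellTiter-Fluor for 30 min; viability was read as fluorescence in the reporter wells.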
# [3] = target: Peroxisome proliferator-activated receptor gamma (Homo sapiens) (UniProt P37231); assay: qHTS assay to identify small molecule agonists of the peroxisome proliferator-activated receptor gamma (PPARg) signaling pathway (AID 743094; active = well fitted activation curve with a large enough effect in the signal ratio in the repeat runs, not every such curve was filed as active; the % refers to the signal ratio)
# Chain of Peroxisome proliferator-activated receptor gamma (Homo sapiens) (P37231 whole entry, looked up): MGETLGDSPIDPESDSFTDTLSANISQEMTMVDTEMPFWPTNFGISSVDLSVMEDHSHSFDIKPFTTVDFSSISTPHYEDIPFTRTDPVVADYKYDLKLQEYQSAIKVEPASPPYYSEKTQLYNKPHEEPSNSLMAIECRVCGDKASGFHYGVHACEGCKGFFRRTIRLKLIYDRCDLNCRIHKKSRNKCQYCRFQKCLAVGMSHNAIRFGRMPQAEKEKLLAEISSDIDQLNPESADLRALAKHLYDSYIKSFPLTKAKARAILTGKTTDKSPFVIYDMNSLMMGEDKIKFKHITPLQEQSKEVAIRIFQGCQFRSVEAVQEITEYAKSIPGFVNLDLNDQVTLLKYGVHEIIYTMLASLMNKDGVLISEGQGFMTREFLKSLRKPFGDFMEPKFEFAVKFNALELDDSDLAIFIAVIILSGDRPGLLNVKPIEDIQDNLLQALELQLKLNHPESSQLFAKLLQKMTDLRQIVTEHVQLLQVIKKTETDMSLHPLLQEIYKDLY
# Outline: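 Agonism was assessed in a beta-lactamase reporter system, HEK293H cells with a stably integrated UAS-bla construct under PPARg control; the 17 h treatment at 37C preceded a 1 h room-temperature FRET substrate read.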
# [4] = target: Peroxisome proliferator-activated receptor gamma (Homo sapiens) (UniProt P37231); assay: qHTS assay to identify small molecule antagonists of the peroxisome proliferator-activated receptor gamma (PPARg) signaling pathway (AID 743191; calls by dose curve; note: series mostly up to about 63 µM; nearly all actives have a fitted effect of over 30% in size)
# Outline: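 GeneBLAzer PPARg UAS-bla HEK293H cells carrying a UAS-driven beta-lactamase reporter were plated at 3000 cells/well, preincubated 5 h at 37C, then given compound for 17 h at 37C; LiveBLAzer B/G FRET substrate was read after 1 h at room temperature.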
# [5] = qHTS assay to identify small molecule antagonists of the peroxisome proliferator-activated receptor gamma (PPARg) signaling pathway - cell viability counter screen (AID 743194); settings: Potency: co-treated with 50 nM rosiglitazone; note: nearly all actives have a fitted effect of over 55% in size; note: potency is the fitted concentration of half-maximal effect
# Outline: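 PPARg-UAS-bla HEK293H cells were plated, rested 5 h at 37 C, then treated with compounds plus rosiglitazone (50 nM final) for 17 h at 37 C; viability was then read by CellTiter-Glo luminescence after 30 min at room temperature.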
# [6] = qHTS assay for small molecule agonists of the antioxidant response element (ARE) signaling pathway - cell viability counter screen (AID 743203; calls by dose curve; note: nearly all actives have a fitted effect of over 55% in size; note: potency is the fitted concentration of half-maximal effect)
# Outline: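 ATP content via CellTiter-Glo luminescence served as the viability measure. Cells: ARE-bla HepG2, 2,000 per well. Exposure: 16 hrs, 37C/5% CO2.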
# [7] = qHTS assay for small molecule activators of the heat shock response signaling pathway - cell viability counter screen (AID 743209); note: nearly all actives have a fitted effect of over 50% in size
# Outline: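 Compounds dissolved in DMSO were added to overnight-plated HSE-bla HeLa cells and left 5 h at 37 C. Cell viability was quantified by luminescence using CellTiter-Glo.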
# [8] = qHTS assay for small molecule activators of the heat shock response signaling pathway (AID 743210; active = well fitted activation curve with a large enough effect in the signal ratio in the repeat runs, with a control signal flat, not every such curve was filed as active; the % refers to the signal ratio; note: series mostly up to about 63 µM)
# Outline: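 Heat shock element–beta-lactamase HeLa reporter cells; qHTS with compounds for 5 h at 37 C; detection by FRET substrate fluorescence after 2.5 h at RT.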
# [9] = qHTS assay to identify small molecule agonists of the peroxisome proliferator-activated receptor delta (PPARd) signaling pathway - cell viability counter screen (AID 743211); note: nearly all actives have a fitted effect of over 55% in size; note: potency is the fitted concentration of half-maximal effect
# Outline: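 Viability of GeneBLAzer PPARd UAS-bla HEK293H cells was assessed after 17 h compound incubation at 37C, using CellTiter-Glo reagent added after the reporter read and luminescence recorded 30 min later.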
# [10] = qHTS assay to identify small molecule antagonists of the peroxisome proliferator-activated receptor delta (PPARd) signaling pathway - cell viability counter screen (AID 743213); note: nearly all actives have a fitted effect of over 50% in size; note: potency is the fitted concentration of half-maximal effect
# Outline: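 PPARd-bla HEK293H cells (3000/well) got compound plus 300 nM L165041 agonist for 17 h at 37 C. Viability in the same wells came from CellTiter-Glo luminescence after 30 min at room temperature.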
# [11] = target: Peroxisome proliferator-activated receptor delta (Homo sapiens) (UniProt Q03181); assay: qHTS assay to identify small molecule antagonists of the peroxisome proliferator-activated receptor delta (PPARd) signaling pathway (AID 743215; active = well fitted inhibition curve with a large enough effect in the signal ratio in the repeat runs, not every such curve was filed as active; the % refers to the signal ratio;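 note: cells stimulated with agonist L165041 at 300 nM final during compound exposure; series mostly up to about 62 µM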)
# Chain of Peroxisome proliferator-activated receptor delta (Homo sapiens) (Q03181 whole entry, looked up): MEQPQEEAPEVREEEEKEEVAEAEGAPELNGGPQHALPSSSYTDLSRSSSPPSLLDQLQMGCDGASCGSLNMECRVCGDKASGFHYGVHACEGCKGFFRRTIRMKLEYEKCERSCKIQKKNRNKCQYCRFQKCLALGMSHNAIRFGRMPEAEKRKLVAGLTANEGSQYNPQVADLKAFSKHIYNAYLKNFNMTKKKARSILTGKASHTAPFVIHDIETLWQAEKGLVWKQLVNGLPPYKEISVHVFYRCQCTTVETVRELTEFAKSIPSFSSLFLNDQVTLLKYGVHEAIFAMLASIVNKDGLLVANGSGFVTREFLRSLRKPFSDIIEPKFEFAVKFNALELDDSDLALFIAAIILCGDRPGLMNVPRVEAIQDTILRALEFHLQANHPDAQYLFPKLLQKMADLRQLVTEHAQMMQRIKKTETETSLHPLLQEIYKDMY
# Outline: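 Here, a reporter line (HEK293H, beta-lactamase under a UAS) measures PPARd signaling. Compounds are tested against agonist L165041 at 300 nM final concentration over 17 h at 37 C, with fluorescence read after substrate.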
# [12] = qHTS assay to identify small molecule agonists of the farnesoid-X-receptor (FXR) signaling pathway - cell viability counter screen (AID 743218); note: nearly all actives have a fitted effect of over 45% in size; note: potency is the fitted concentration of half-maximal effect
# Outline: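 Quantitative HTS counter screen measuring ATP-based viability via CellTiter-Glo luminescence in HEK 293T cells carrying a UAS-driven beta-lactamase reporter, after 16 h compound exposure at 37 C.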
# [13] = qHTS assay to identify small molecule agonists of the vitamin D receptor (VDR) signaling pathway - cell viability counter screen (AID 743224); note: nearly all actives have a fitted effect of over 50% in size; note: potency is the fitted concentration of half-maximal effect
# Outline: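 CellTiter-Glo viability readout on VDR-bla cells, measured after 16 h of compound treatment at 37C in the same wells.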
# [14] = target: Bile acid receptor (Homo sapiens) (UniProt Q96RI1); assay: qHTS assay to identify small molecule antagonists of the farnesoid-X-receptor (FXR) signaling pathway (AID 743217; active = well fitted inhibition curve with a large enough effect in the signal ratio in the repeat runs, not every such curve was filed as active; the % refers to the signal ratio)
# Chain of Bile acid receptor (Homo sapiens) (Q96RI1 whole entry, looked up): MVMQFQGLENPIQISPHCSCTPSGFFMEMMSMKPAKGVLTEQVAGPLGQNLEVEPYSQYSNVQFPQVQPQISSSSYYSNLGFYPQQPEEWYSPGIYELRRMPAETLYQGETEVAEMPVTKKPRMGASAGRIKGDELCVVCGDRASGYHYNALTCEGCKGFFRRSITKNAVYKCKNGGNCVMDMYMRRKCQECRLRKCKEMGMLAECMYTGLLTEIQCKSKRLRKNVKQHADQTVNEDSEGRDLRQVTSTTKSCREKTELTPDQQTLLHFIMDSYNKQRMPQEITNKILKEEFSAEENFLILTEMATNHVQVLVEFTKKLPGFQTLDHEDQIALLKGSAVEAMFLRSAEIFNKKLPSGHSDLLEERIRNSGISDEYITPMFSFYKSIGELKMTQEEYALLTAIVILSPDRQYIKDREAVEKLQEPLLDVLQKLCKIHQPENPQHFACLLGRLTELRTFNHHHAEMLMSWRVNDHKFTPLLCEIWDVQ
# Outline: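 Test compounds are pin-transferred onto FXR-bla HEK 293T cells, then chenodeoxycholic acid is added at 50 uM final. After 16 h at 37 °C, LiveBLAzer B/G substrate is applied for 2 h at room temperature and fluorescence read.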
# [15] = target: Bile acid receptor (Homo sapiens) (UniProt Q96RI1); assay: qHTS assay to identify small molecule agonists of the farnesoid-X-receptor (FXR) signaling pathway (AID 743220; active = well fitted activation curve with a large enough effect in the signal ratio in the repeat runs, not every such curve was filed as active; the % refers to the signal ratio)
# Outline: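 FXR-UAS-bla HEK 293T cells carrying a UAS-driven beta-lactamase reporter were plated for 5 h at 37C/5% CO2, then exposed to DMSO-dissolved Tox21 10K compounds for 16 h at 37C. A LiveBLAzer B/G FRET substrate was loaded for 2 h at room temperature before fluorescence reading.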
# [16] = qHTS assay to identify small molecule antagonists of the farnesoid-X-receptor (FXR) signaling pathway - cell viability counter screen (AID 743221; active = well fitted cell-killing curve with a large enough effect in the repeat runs, not every such curve was filed as active; note: nearly all actives have a fitted effect of over 50% in size; note: potency is the fitted concentration of half-maximal effect)
# Outline: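 Quantitative HTS of the Tox21 10K library run in parallel with the beta-lactamase reporter read. HEK 293T cells carrying a UAS-driven bla reporter got compound and 50 uM CDCA (final) for 16 h; ATP-based luminescence followed.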
# [17] = target: Vitamin D3 receptor (Homo sapiens) (UniProt P11473); assay: qHTS assay to identify small molecule agonists of the vitamin D receptor (VDR) signaling pathway (AID 743222; calls by dose curve)
# Chain of Vitamin D3 receptor (Homo sapiens) (P11473 whole entry, looked up): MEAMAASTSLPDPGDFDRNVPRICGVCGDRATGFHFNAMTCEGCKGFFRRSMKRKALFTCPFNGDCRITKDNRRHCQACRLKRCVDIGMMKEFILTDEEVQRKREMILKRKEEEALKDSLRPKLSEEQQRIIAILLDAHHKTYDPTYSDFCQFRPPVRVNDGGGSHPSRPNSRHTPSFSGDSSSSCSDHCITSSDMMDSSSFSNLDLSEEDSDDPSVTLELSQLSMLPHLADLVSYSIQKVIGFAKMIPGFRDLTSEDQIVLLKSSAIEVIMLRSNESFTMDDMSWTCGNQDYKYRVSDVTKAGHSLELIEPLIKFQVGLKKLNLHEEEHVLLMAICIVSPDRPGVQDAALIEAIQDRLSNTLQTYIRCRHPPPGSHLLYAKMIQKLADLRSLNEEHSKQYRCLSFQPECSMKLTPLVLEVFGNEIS
# Outline: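 Tox21 cell reporter format: VDR-bla line, 16 h compound exposure in 5% CO2 at 37C, then fluorescence intensity after 2 h with LiveBLAzer B/G FRET substrate.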
# [18] = target: Vitamin D3 receptor (Homo sapiens) (UniProt P11473); assay: qHTS assay to identify small molecule antagonists of the vitamin D receptor (VDR) signaling pathway (AID 743223; active = well fitted inhibition curve with a large enough effect in the signal ratio in the repeat runs, not every such curve was filed as active; the % refers to the signal ratio)
# Outline: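 Fluorescence from LiveBLAzer B/G FRET substrate, read after 2 h at room temperature, reflects beta-lactamase reporter activity in VDR-bla cells treated 16 h at 37C with compounds and agonist 1alpha,25-dihydroxyvitamin D3 (3 nM final).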
# [19] = qHTS assay for small molecule agonists of the antioxidant response element (ARE) signaling pathway (AID 743202; active = well fitted activation curve with a large enough effect in the signal ratio in the repeat runs, not every such curve was filed as active; the % refers to the signal ratio)
# Outline: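 Following a 16 h, 37 C exposure of reporter HepG2 cells (ARE-driven beta-lactamase, 2,000 cells/well) to compounds, FRET substrate was applied for 2 h at room temperature and fluorescence intensity recorded.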
# [20] = target: Peroxisome proliferator-activated receptor delta (Homo sapiens) (UniProt Q03181); assay: qHTS assay to identify small molecule agonists of the peroxisome proliferator-activated receptor delta (PPARd) signaling pathway (AID 743212; calls by dose curve)
# Outline: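 Beta-lactamase reporter read by fluorescence (LiveBLAzer B/G FRET, 2 h, room temperature). Test agents, in DMSO, incubated at 37 C with PPARd-bla HEK293H cells.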
Structure (SMILES),Potency [1],Potency [2],Potency [3],Potency [4],Potency [5],Potency [6],Potency [7],Potency [8],Potency [9],Potency [10],Potency [11],Potency [12],Potency [13],Potency [14],outcome [15],Potency [16],outcome [17],Potency [18],Potency [19],outcome [20]
C=CCOC(=O)C(C)(C)OC(=O)c1cc(-n2c(=O)cc(C(F)(F)F)n(C)c2=O)ccc1Cl,inactive,inactive,inactive,inactive,inactive,inactive,inactive,inactive,inactive,inactive,inactive,inactive,inactive,–,–,–,–,–,–,–
COCc1cnc(C2=NC(C)(C(C)C)C(=O)N2)c(C(=O)O)c1 (centres undefined),inactive,inactive,inactive,inactive,inactive,inactive,inactive,inactive,inactive,inactive,–,inactive,inactive,inactive,inactive,inactive,inactive,inactive,–,–
CCC1(CCC(C)C)C(=O)NC(=O)NC1=O,inactive,inactive,inactive,inactive,–,inactive,inactive,inactive,–,inactive,–,–,–,–,inactive,–,–,–,inactive,–
CC(C)C1(C)N=C(c2ncccc2C(=O)O)NC1=O (centres undefined),inactive,inactive,inactive,inactive,–,inactive,inactive,inactive,inactive,inactive,inactive,inactive,inactive,inactive,inactive,inactive,inactive,inactive,inactive,inactive
Cc1cnc(C2=NC(C)(C(C)C)C(=O)N2)c(C(=O)O)c1 (centres undefined),inactive,inactive,inactive,inactive,–,inactive,inactive,inactive,–,inactive,–,inactive,–,–,–,inactive,inactive,inactive,inactive,–
CC(C)(C)NCC(O)c1ccccc1Cl (centres undefined),inactive,inactive,inactive,inactive,–,inactive,–,inactive,–,inactive,–,inactive,inactive,–,inactive,inactive,–,–,inactive,–
CN(C)N,inactive,inactive,inactive,inactive,inactive,inactive,–,inactive,inactive,inactive,inactive,inactive,inactive,–,–,inactive,inactive,inactive,inactive,inactive
O=C(Cc1ccccc1)OCCc1ccccc1,inactive,inactive,inactive,–,inactive,inactive,inactive,inactive,inactive,inactive,–,inactive,–,–,–,inactive,inactive,–,inactive,inactive
CC(C)[C@@H](C(=O)O[C@@H](C#N)c1cccc(Oc2ccccc2)c1)c1ccc(Cl)cc1,inactive,inactive,inactive,inactive,–,inactive,–,–,inactive,inactive,–,inactive,inactive,–,–,inactive,–,–,inactive,–
c1ccc2c(c1)sc1ccccc12,inactive,inactive,inactive,inactive,–,inactive,inactive,inactive,inactive,inactive,inactive,inactive,inactive,inactive,inactive,inactive,inactive,–,–,inactive
N#CC(C#N)=Cc1ccc(O)c(O)c1,inactive,inactive,inactive,inactive,–,inactive,inactive,inactive,inactive,inactive,inactive,inactive,inactive,–,–,inactive,–,inactive,–,inactive
CCCCCCCCn1sccc1=O,inactive,inactive,inactive,–,34.7 µM (active) and 28.9 µM (active),21.7 µM (active) and 25.5 µM (active),–,–,1.95 µM (active) and 2.04 µM (active),1.38 µM (active) and 1.82 µM (active),–,7.78 µM (active) and 5.13 µM (active),873 nM (active) and 1.15 µM (active),–,–,6.18 µM (active) and 4.57 µM (active),inactive,–,–,–
